Results on 40 compounds are retold here after PubChem BioAssay (NCI).

SMILES strings stand for the structures. About 83,000 compounds went through this panel and 20% of them were active in at least one assay; those are over-represented in the sample as a whole.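 Interpretation: 100, growth as untreated; towards 0, rising growth inhibition; 0, no net growth; 0 to -100, cell death. Compounds scoring below 10 were considered active.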 A number with no mark means an inactive call. Calls of active or inactive are those of the source.

In the assay the test system is UO-31 renal. As to the kind of experiment: NCI-60 one-dose screen, 48 h (100 = growth as untreated, 0 = no growth, -100 = all killed). As to conditions: 10 µM unless noted. On the procedure:
Growth inhibition of the UO-31 human tumor cell line is measured as a screen for anti-cancer activity. Cells are grown in 96 well plates and exposed to the test compound for 48 hours. Compounds are tested at a single concentration, which is 10^-5 M for most compounds. The reported endpoint is percent growth (GI% or GIPRCNT), where numbers from 0 - 100% represent growth inhibition, and numbers from -100% - 0 represent cell death. For example, a value of 40 represents 60% growth inhibition. A value of 0 means no net growth occurred over the course of the experiment. A value of -40 indicates 40% of cells at the beginning of the experiment died by the end of the experiment. A value of -100 means all cells are dead at the end of the experiment.
NCI-60 Human Tumor Cell Lines Screen was performed using the standard one-dose NCI protocol, which is described in more detail at https://dtp.cancer.gov/discovery_development/nci-60/default.htm.
Compounds with GIPRCNT values below 10 were considered active. Activity score was based on GIPRCNT using the following formula: […]
Score is 0 for GIPRCNT values of 100 or above, 50 for GIPRCNT values of 0, and 100 for GIPRCNT values of -100.
For `CN(C)c1ccc(/C=C/C2=[N+](C)c3ccccc3C2(C)C)cc1`, the growth was 19.4%. Next, `C#Cc1cccc(Nc2ncnc3ccc(-c4cnc(Cl)c(NS(C)(=O)=O)c4)cc23)c1`: -80.8% (active); `O=C(/C=C/C12c3ccccc3C(c3ccccc31)C1C(=O)NC(=O)C12)c1cccs1` (stereo not given): 42.6%; `CCCCC1=C(Br)C(=O)c2ncccc2C1=O`: 87.6%. Turning to `C=C1C(=O)O[C@H]2[C@H]1CC/C(COC(=O)NCc1ccc(Cn3c(=O)sn(CCCC)c3=O)cc1)=C\CC[C@@]1(C)O[C@@H]21`, the growth was 3.12% (active).

With `Nc1ncc(-c2ccc3ncnc(N4CCc5cc(F)c(Cl)cc54)c3c2)cc1C=O`, the growth was 0.272% (active). The result for `CC(C)n1cc(C2=C(c3cccc4ccccc34)C(=O)NC2=O)c2cc(Br)ccc21` reads 58%; that for `CCN1C(=O)N(CC)C2C1NC(=S)N2/N=C/C=C/c1cccs1` (stereo not given), 44.9%; that for `Cc1c(C)c2c(c(C)c1OC(=O)CCC(=O)[O-])CCC(C)(CCCCCCCCCCC[P+](c1ccccc1)(c1ccccc1)c1ccccc1)O2` (stereo not given), -3.37% (active). Next, `COc1cccc(C(=O)Nc2cccc(NC(=O)c3ccccn3)c2)c1`: 79.5%. Next, `CCOC(=O)C#Cc1c(CC(=O)OCC)nnn1[C@H]1O[C@@H](CO)[C@@H]2OC(C)(C)O[C@@H]21`: 15.7%; `CCOC(=O)CSc1nc2sc3c(c2c(=O)n1-c1ccccc1)CCCCC3`: 84.1%. As to `CCOC(=O)/C=C1\S/C(=N\Nc2cc(=O)[nH]c3ccc(OC)cc23)N(c2ccccc2)C1=O`, the growth is 82.4%. The result for `CC(C)C(=O)Nc1ncc(C(=O)NCCN(Cc2ccccc2)C(=O)c2ccc(S(=O)(=O)Nc3ccccc3)cc2)s1` reads 80.2%. Next, `CC(CN)[C@@H]1CC[C@]2(CO)CC[C@]3(C)[C@H](CC[C@@H]4[C@@]5(C)CCC(NCCO)C(C)(C)[C@@H]5CC[C@]43C)[C@@H]12` (stereo not given in full): 69.7%; `O=C(Nc1ncc(Cc2ccc(Cl)cc2)s1)C1=NCCCCN1`: 84.3%; `CCN1C(=O)N(CC)C2C1NN=c1s/c(=C\c3ccc([N+](=O)[O-])cc3)c(=O)n12` (stereo not given): 37.5%. In the case of `Nc1ncc(-c2ccc3ncnc(N4CCc5cc(F)c(Cl)cc54)c3c2)cc1C(F)(F)F`, the growth is -2.54% (active). Next, `COC12C=C/C(=C(/C(=O)OCc3ccccn3)C(=O)CCCCCCCCC3(OC)C=C/C(=C(/C(=O)OCc4ccccn4)C(=O)CCCCCCCC1)O3)O2`: -45.7% (active); `COc1ccc(/C(C)=C(\c2ccc(Cl)cc2)c2ccc(OCCCN(C)C)cc2)cc1`: 64.5%; `CCOc1ccccc1NC(=O)CCC(=O)OC`: 81.8%. Next, `CSc1nn2c(-c3cc4cc(Br)ccc4oc3=O)ccnc2c1C#N`: 89.8%; `CN1/C(=C/C=C/c2n(Cc3ccc4ccccc4c3)c(Cl)c(Cl)[n+]2Cc2ccc3ccccc3c2)Oc2ccccc21`: -93.1% (active); `CCCC1Cc2cc(-n3nc(C)c4c3CC(C)(C)CC4=O)cc(NC3CCC(O)CC3)c2C(=O)N1` (stereo not given): 28.9%. Next, `CCCCCCCCCCCCCC[n+]1ccc2c(C)c3c(c(C)c2c1)c1cc(O)ccc1n3CC`: -1.41% (active). Turning to `C=CCn1c(SCC(=O)Nc2ccc(C(=O)/C=C/c3cc(OC)c(OC)c(OC)c3)cc2)nnc1-c1cc(-c2ccc(S(N)(=O)=O)cc2)nc2ccccc12`, the growth was 77.1%. The result for `COc1ccc(NC(=O)CSc2oc(-c3ccccc3)nc2S(=O)(=O)c2ccc(Cl)cc2)c(OC)c1` reads 61.6%; that for `CCC(=C(c1ccc(OCCN(CC)CC)cc1)c1ccc(OCCN(CC)CC)cc1)c1ccc(Cl)cc1`, -81.2% (active); that for `Cc1ccc(C(F)(F)F)cc1N1CCN(C(=O)[C@H]2C[C@H]2c2ccc(C(F)(F)F)nc2)CC1`, 69%. On to `COc1ccc(-c2ccc(-c3ccc(C(=N)N)nc3)s2)cc1`, for which the growth was -96.8% (active). Regarding `COc1ccc(S(=O)(=O)NC2c3ccccc3CC2O)cc1OC` (stereo not given), the growth was 78.8%.

On to `O=C(Nc1ccccc1)Nc1ccccc1CNc1nc(Nc2ccc(OCCN3CCCC3)cc2)ncc1Cl`, for which the growth was 39.6%.

Take `O=C(OCC(O)(CO)C(=O)NC12CC3CC(CC(C3)C1)C2)c1ccc(Cl)cc1` (stereo not given): the growth was 82.6%. The result for `C#C[C@]1(O)CC[C@H]2[C@@H]3CC=C4c5sc(-c6cccc(C)c6)nc5CC[C@]4(C)[C@H]3CC[C@@]21C` reads 34.1%.

As to `NS(=O)(=O)Oc1cccc(-c2nc3sccn3c2-c2ccccc2)c1`, the growth is 68.8%.

Turning to `C/C(=N\NC(=O)c1ccc(C(C)(C)C)cc1)c1ccc(O)cc1O`, the growth was 16.8%. `O=C(CNc1ncco1)Nc1ccc(S(=O)(=O)c2ccc(NC(=O)CNc3ncco3)cc2)cc1`: the growth is 41.1%. The result for `COc1ccc(-c2csc(NC(=O)CSc3nc(C)cc(=O)[nH]3)n2)cc1` reads 99%; that for `O=c1c2cccc3c(N4CCOCC4)ccc(c32)c2nc3ccccc3n12`, 65.9%; that for `N#C/C(Sc1nc2sc3c(c2c(=O)n1Cc1ccccc1)CCCC3)=C1/SC=C(c2ccc(Cl)cc2)N1c1ccccc1`, 63.7%.
